This is an account of results in PubChem BioAssay (EPA / NIEHS).

Results filed as inconclusive are left out. Active and inactive are the calls of the source. How the source made its calls: active means hit-call score of the fitted dose curve at least 0.9, where 1 is the maximum; inconclusive means response in the unintended direction; inactive means score below 0.9.

Sequence of Serine/threonine-protein phosphatase PP1-alpha catalytic subunit (Homo sapiens) (P62136 whole entry, looked up): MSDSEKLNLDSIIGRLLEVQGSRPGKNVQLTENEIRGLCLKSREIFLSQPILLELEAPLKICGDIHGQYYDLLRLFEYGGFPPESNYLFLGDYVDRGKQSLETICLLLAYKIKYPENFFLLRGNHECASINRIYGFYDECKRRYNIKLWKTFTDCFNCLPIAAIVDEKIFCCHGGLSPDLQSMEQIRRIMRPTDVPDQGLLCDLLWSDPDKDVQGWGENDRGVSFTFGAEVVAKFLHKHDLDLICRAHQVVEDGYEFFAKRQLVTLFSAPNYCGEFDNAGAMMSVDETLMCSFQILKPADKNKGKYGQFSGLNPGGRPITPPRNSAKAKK
Sequence of human Phosphatase and Tensin Homolog (PTEN), PTEN (gene 5728) (P60484 whole entry, looked up): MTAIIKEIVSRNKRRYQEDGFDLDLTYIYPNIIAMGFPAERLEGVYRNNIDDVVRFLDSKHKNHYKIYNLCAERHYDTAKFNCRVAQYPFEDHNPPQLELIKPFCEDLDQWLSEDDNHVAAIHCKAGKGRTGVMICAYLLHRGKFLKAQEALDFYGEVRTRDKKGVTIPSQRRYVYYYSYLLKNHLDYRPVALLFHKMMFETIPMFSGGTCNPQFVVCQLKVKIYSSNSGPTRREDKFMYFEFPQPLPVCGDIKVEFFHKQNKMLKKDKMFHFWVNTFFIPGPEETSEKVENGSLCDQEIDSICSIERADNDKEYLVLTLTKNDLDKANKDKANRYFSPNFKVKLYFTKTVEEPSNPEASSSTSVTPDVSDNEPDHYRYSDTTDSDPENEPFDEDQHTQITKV

The first assay has as its target Serine/threonine-protein phosphatase PP1-alpha catalytic subunit (Homo sapiens) (UniProt P62136). The assay is described as follows: NVS_ENZ_hPPP1CA: NovaScreen (NVS) Enzymatic Assay for human Protein Phosphatase 1 Aatalytic subunit Alpha (PPP1CA) (AID 2283200). The essentials: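 Chemicals were first screened in duplicate at 25 uM, and those passing threshold (e.g. 30% inhibition) were run as concentration series to 50 uM. Cell-free recombinant protein, 1.33 h read, fluorescent substrate/product mobility-shift detection, normalised to DMSO.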
For the compound `CC(C)NC(=O)N1CC(=O)N(c2cc(Cl)cc(Cl)c2)C1=O`, the compound was called inactive.
With `O=P(O)(O)CCCl`, the AC50 (in general, the midpoint of the concentration-response curve, whichever way the signal moves) is 9.89 µM (active).
Take `CCNC(=O)NC(=O)C(C#N)=NOC`: the result was inactive.

A further assay deals with human Protein Tyrosine Phosphatase Non-receptor Type 1 (PTPN1), PTPN1 (gene 5770) (UniProt P18031). Kind of assay: NVS_ENZ_hPTPN1: NovaScreen (NVS) Enzymatic Assay for human Protein Tyrosine Phosphatase Non-receptor Type 1 (PTPN1) (AID 2283201). In a few lines: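 Chemicals were first tested in duplicate at 25 uM, and those passing threshold went on to singleton concentration series topping at 50 uM. Recombinant enzyme, specific substrate, product separated by mobility shift, fluorescence read at 1.33 h; activity loss relative to DMSO.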
Sequence of human Protein Tyrosine Phosphatase Non-receptor Type 1 (PTPN1), PTPN1 (gene 5770) (P18031 whole entry, looked up): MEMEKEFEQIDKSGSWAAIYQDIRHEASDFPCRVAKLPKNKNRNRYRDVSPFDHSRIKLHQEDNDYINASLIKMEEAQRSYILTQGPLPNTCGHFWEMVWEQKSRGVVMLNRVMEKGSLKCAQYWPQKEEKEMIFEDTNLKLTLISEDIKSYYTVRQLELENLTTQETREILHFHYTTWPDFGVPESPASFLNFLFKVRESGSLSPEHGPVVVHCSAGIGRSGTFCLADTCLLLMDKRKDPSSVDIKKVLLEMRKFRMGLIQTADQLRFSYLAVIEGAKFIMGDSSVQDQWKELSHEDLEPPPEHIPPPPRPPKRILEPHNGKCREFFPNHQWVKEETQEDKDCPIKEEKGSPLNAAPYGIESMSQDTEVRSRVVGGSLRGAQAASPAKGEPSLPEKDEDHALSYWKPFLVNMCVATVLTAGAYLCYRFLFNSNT
As for `Nc1cnn(-c2ccccc2)c(=O)c1Cl`, the compound was classed as inactive.
In the case of `CCCC(=NOCC)C1=C(O)CC(CC(C)SCC)CC1=O` (centres undefined), the compound was called inactive.
On the same count and under the same terms, to `Nc1c(Cl)c(Cl)nc(C(=O)O)c1Cl` belongs “inactive”; to `N#Cc1c[nH]cc1-c1cccc2c1OC(F)(F)O2`, “inactive”.
For the compound `CCOc1nc(F)cc2nc(S(=O)(=O)Nc3c(Cl)cccc3Cl)nn12`, the compound was called inactive.
As for `CN=C=S`, the outcome was inactive.
With `CC(C)N1C(=O)N(c2ccccc2)CSC1=NC(C)(C)C`, the result was inactive.

The target of a further assay is human Phosphatase and Tensin Homolog (PTEN), PTEN (gene 5728) (UniProt P60484). The assay is described as follows: NVS_ENZ_hPTEN: NovaScreen (NVS) Enzymatic Assay for human Phosphatase and Tensin Homolog (PTEN) (AID 2283203). The essentials:
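Loss of fluorescent product signal after mobility-shift separation reports PTEN activity, recombinant human enzyme, 1 h after compound addition. Single 25 uM duplicate screen, then concentration-response on actives; DMSO baseline.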
Turning to `CCCC(=NOCC)C1=C(O)CC(CC(C)SCC)CC1=O` (centres undefined), the AC50 was 18.2 µM (active).
In the case of `N#CN=C1SCCN1Cc1ccc(Cl)nc1`, the result was inactive.
As to `O=C1C2CC=CCC2C(=O)N1SC(Cl)(Cl)Cl` (centres undefined), the half-maximal activity concentration (AC50) is 23 µM (active).
On the same count and under the same terms, under `CCOc1nc(F)cc2nc(S(=O)(=O)Nc3c(Cl)cccc3Cl)nn12` stands 29.9 µM (active).
